Active and inactive are the calls of the source. Unless noted, the rule behind the calls is not given here.
How the values were obtained:
[1] = A549 cell viability effects, profiling panel, calcein-AM fluorescence, 48 h, basal (AID 1162); details: higher = more signal; note: test concentration not given here
[2] = adipocyte viability effects, profiling panel, cell-based, 3T3-L1 adipocytes, calcein-AM fluorescence, 48 h, basal (AID 1163); details: 3T3-L1 adipocytes viability, higher = more signal; note: test concentration not given here
[3] = HepG2 cell viability effects, profiling panel, calcein-AM fluorescence, 48 h, basal (AID 1164); details: higher = more signal; note: test concentration not given here
[4] = MM1S cell viability effects, profiling panel, calcein-AM fluorescence, 48 h, basal (AID 1165); details: higher = more signal;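 note: viability of MM1S multiple myeloma cells under basal unstimulated conditions; test concentration not given here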
[5] = basal RPMI8226 viability, no added stimulus, profiling panel, cell-based, calcein-AM fluorescence, 48 h, PK04 Diversity Set (AID 1166); details: RPMI8226 myeloma viability, higher = more signal;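 note: cells grown under basal conditions without added stimulus; test concentration not given here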
[6] = basal HepG2 mitochondrial membrane potential changes, profiling panel, cell-based, JC-1 fluorescence, 24 h, 100 nL compound (AID 1167); details: higher = more signal; note: test concentration not given here
[7] = basal 3T3-L1 adipocyte mitochondrial potential changes, profiling panel, cell-based, JC-1 fluorescence, 3T3-L1 adipocytes, 24 h, 100 nL compound (AID 1168); details: JC-1 mitochondrial fluorescence, higher = more signal, called active from +8 up or from −8 down; note: test concentration not given here
[8] = basal RPMI8226 mitochondrial membrane potential changes, profiling panel, cell-based, JC-1 fluorescence, 24 h, 100 nL compound (AID 1169); details: RPMI8226 myeloma, JC-1 mitochondrial potential fluorescence, higher = more signal; note: test concentration not given here
[9] = basal MM1S mitochondrial membrane potential changes, profiling panel, cell-based, JC-1 fluorescence, 24 h, 100 nL compound (AID 1170); details: higher = more signal; note: test concentration not given here
[10] = A549 lung cancer cell viability effects, profiling panel, resazurin fluorescence, 24 h, PK04 Diversity Set (AID 1171); details: higher = more signal, called active from +8 up or from −8 down; note: test concentration not given here
[11] = HepG2 liver cancer cell viability effects, profiling panel, resazurin fluorescence, 24 h, PK04 Diversity Set (AID 1172); details: higher = more signal; note: test concentration not given here
[12] = basal S. cerevisiae growth modulation, no modifier, primary screen, OD600, strain BY4716, 24 h, basal condition (AID 1173); details: OD600, 24 h, higher = more signal, called active from +8 up or from −8 down
[13] = MM1S myeloma cell viability, profiling panel, resazurin fluorescence, basal, 24 h, PK04 Diversity Set (AID 1174); details: higher = more signal, called active from +8 up or from −8 down;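 note: MM1S multiple myeloma cell line; test concentration not given here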
[14] = target: Dihydroorotate dehydrogenase (quinone), mitochondrial (Plasmodium falciparum (isolate 3D7)) (UniProt Q08210); assay: PfDHODH enzyme inhibitors, primary screen, biochemical, C-terminal His tag, absorbance 600 nm (AID 1175); details: DCIP absorbance 600 nm, higher = more signal, called active from +8 up or from −8 down;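 note: recombinant parasite enzyme with a five histidine tag at its C terminus; test concentration not given here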
Dihydroorotate dehydrogenase (quinone), mitochondrial (Plasmodium falciparum (isolate 3D7)), sequence (Q08210 whole entry, looked up): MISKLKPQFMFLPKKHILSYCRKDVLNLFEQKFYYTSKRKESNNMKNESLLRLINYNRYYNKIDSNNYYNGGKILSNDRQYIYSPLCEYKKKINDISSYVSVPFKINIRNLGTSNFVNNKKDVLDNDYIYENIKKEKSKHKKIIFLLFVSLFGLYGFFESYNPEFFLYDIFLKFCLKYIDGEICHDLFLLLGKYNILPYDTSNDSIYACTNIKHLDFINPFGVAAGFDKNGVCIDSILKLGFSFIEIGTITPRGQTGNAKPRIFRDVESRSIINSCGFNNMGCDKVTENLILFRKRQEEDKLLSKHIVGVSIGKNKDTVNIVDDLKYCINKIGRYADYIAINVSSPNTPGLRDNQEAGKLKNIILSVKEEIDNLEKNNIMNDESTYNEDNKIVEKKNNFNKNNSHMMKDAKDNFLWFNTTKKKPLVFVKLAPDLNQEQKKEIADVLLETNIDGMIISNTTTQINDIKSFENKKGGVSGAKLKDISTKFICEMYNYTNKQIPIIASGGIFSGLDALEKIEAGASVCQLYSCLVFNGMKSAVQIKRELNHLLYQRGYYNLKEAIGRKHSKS

[15] = P. aeruginosa biofilm formation inhibitors, primary screen, strain PAO1, LB-PBS medium, absorbance 600 nm (AID 1176); note: test concentration not given here; details: P. aeruginosa PAO1 growth/biofilm, A600, 12 h; higher = more signal
[16] = S. cerevisiae RM11-1a growth modifiers, primary screen, strain RM11-1a, OD600, basal, 24 h (AID 1177); details: OD600, 24 h, higher = more signal, called active from +8 up or from −8 down;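 note: cultures grown under basal conditions with no added stressor; test concentration not given here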
[17] = E. coli acrAB mutant growth effects, primary screen, E. coli filamentation inducers, strain DRC39, OD650, 24 h (AID 1178); details: higher = more signal, called active from +8 up or from −8 down;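 note: growth measured as culture turbidity by optical density at 650 nm; test concentration not given here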
[18] = E. coli acrAB mutant growth effects, primary screen, E. coli filamentation inducers, strain DRC39, OD650, 48 h (AID 1179);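 note: screen aims at cell division blockers that make cells filament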; details: E. coli DRC39 delta-acrAB growth, higher = more signal, called active from +8 up or from −8 down
[19] = RPMI8226 myeloma cell viability, profiling panel, resazurin fluorescence, basal, 24 h, PK04 Diversity Set (AID 1180); details: higher = more signal;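 note: RPMI8826 multiple myeloma cell line at 5000 cells per well; test concentration not given here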
[20] = target: E3 ubiquitin-protein ligase XIAP (Homo sapiens) (UniProt P98170); assay: XIAP binders, primary screen, biophysical, small-molecule microarray, fluorescence 635 nm (AID 1181); details: small-molecule microarray binding, higher = more signal;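 note: score merges 667 nm emission and signal to noise over triplicate slides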
E3 ubiquitin-protein ligase XIAP (Homo sapiens), sequence (P98170 whole entry, looked up): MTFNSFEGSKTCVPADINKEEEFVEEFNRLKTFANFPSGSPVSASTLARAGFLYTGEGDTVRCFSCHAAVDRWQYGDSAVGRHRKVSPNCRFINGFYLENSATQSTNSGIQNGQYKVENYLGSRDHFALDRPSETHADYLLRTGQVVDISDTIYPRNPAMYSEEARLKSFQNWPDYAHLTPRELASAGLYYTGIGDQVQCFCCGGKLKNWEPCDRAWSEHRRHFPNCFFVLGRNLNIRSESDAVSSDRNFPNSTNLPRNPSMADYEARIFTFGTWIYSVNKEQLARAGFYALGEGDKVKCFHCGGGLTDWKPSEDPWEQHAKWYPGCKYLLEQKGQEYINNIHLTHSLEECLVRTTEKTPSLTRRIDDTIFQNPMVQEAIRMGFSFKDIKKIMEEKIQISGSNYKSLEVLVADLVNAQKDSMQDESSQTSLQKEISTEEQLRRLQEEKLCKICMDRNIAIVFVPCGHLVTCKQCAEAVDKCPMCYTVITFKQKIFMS

Row | Compound | z-score [1] | z-score [2] | z-score [3] | z-score [4] | z-score [5] | z-score [6] | z-score [7] | z-score [8] | z-score [9] | z-score [10] | z-score [11] | z-score [12] | z-score [13] | composite z-score [14] | z-score [15] | z-score [16] | z-score [17] | z-score [18] | z-score [19] | composite z-score [20]
1 | CN(C)C(=O)[C@]1(Cc2ccccc2)N=C(c2ccc(OCCCO)cc2)O[C@@H]1c1ccccc1N=[N+]=[N-] | -0.279 | -0.336 | -0.987 | -3.2 | -4.26 | 1.43 | 2.9 (inactive) | -1.18 | -2.37 | -1.75 (inactive) | -0.274 | -1.43 (inactive) | -2.64 (inactive) | 0.9 (inactive) | -0.0837 (inactive) | 1.29 (inactive) | 0.349 (inactive) | 0.908 (inactive) | -2.58 | 0.237
2 | CN1C(=O)C2C=CC(C(O)c3c(F)cccc3Cl)N(NC(=O)OC(C)(C)C)C2C1=O (stereo not given) | -0.646 | -0.204 | -0.482 | -0.208 | -1.64 | -1.25 | -0.555 (inactive) | -0.715 | 0.925 | 0.143 (inactive) | -0.417 | 0.357 (inactive) | -0.414 (inactive) | 0.17 (inactive) | 0.791 (inactive) | 0.0301 (inactive) | -0.775 (inactive) | -0.181 (inactive) | -0.301 | 0.0951
3 | C=CCNC(=O)[C@H]1[C@@H]2C(=O)O[C@@H](c3ccccc3)[C@@H](c3ccccc3)N2[C@@H](c2ccc(OCCO)cc2)[C@]12C(=O)Nc1ccc(C#CCC(C(=O)OC)C(=O)OC)cc12 | -0.505 | 0.208 | 0.349 | -1.46 | -3.36 | -0.232 | 0.97 (inactive) | -0.817 | -1.12 | 0.149 (inactive) | 0.47 | 1.62 (inactive) | -0.447 (inactive) | 0.26 (inactive) | 2.63 (inactive) | 2.22 (inactive) | 0.634 (inactive) | -0.115 (inactive) | -2.64 | 0.0975
4 | CC(=O)n1cc(C(O)C2C=CC3C(=O)NC(=O)C3N2Nc2ccccn2)c2ccccc21 (stereo not given) | -0.407 | -1.52 | -0.252 | 0.0238 | 0.102 | -0.743 | -0.424 (inactive) | 0.634 | -0.0433 | -1.02 (inactive) | -1.3 | 0.627 (inactive) | -1.67 (inactive) | 0.496 (inactive) | 1.33 (inactive) | 0.605 (inactive) | -0.641 (inactive) | -0.109 (inactive) | -1.31 | 0.07

From PubChem BioAssay
